Consider 4 compounds from PubChem BioAssay (NCI).

The structures appear in SMILES notation. About 83,000 compounds went through this panel and 20% of them were active in at least one assay; those are over-represented in the sample as a whole.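 Method: cells in 96-well plates; compound added at one concentration; 48 h incubation; percent growth measured; values under 10 scored active.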 Unmarked numbers belong to inactive results.

The subject of the assay is SK-MEL-28 melanoma. Put plainly: NCI-60 one-dose screen, 48 h (100 = growth as untreated, 0 = no growth, -100 = all killed). The note with it: 10 µM unless noted.
In the case of `Cc1nc(Nc2ccccn2)sc1C(=O)CC(SCC(=O)Nc1ccc(Cl)cc1)c1ccccc1F` (centres undefined), the growth was 24.1%.

As for `Cc1cccc(-c2nc(Nc3ccc(C)c(S(N)(=O)=O)c3)c3ccccc3n2)c1`, the growth was 38.9%.

On to `CN(C)CCn1c2ccccc2c2nc3cc(C(F)(F)F)ccc3nc21`, for which the growth was 44.4%.

As to `S=C(Nc1ccccc1)Nc1ccc(OCc2nc3ccccc3[nH]2)cc1`, the growth was 61.6%.
